ARNT-TACC3 inh: ARNT/TACC3 interaction disruption | 390,000 tested, 0.66% active | inhibition, % at 9.99 µM | Q9Y6A5 | AlphaScreen His-ARNT PAS-B/GST-TACC3 binding, luminescence; TACC3 fragment carries E629A point mutation;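 active = mean inhibition of replicates at least 50% and at least half of replicates each reaching 50%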;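 note: 0% = complete ARNT plus TACC3 wells and 100% = ARNT alone without TACC3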
HSP90 inh: inhibitors of HSP90 luciferase refolding in rabbit reticulocyte lysate. luciferase refolding luminescence, 3 h. inhibition, % at 5.6 µM. 290,000 tested, 0.91% active. AID 1789;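 active = inhibition above the screen-wide mean plus 3 SD, computed separately per campaign, cut at about 16% in these data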;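 note: 0% = DMSO wells and 100% = 60 µM geldanamycin wells; inhibitors lower the luminescence because luciferase stays unfolded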
HSF1 inhib: HSF1 inhibition. AID 2098. activity change, negative = inhibition, % at 7.5 µM (by protocol). NIH3T3-HGL HSE-luciferase, MG132-induced, luminescence 8 h; hits give low values. 300,000 tested, 0.77% active;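 active = more than half of replicate wells show activity change below -50%, luminescence cut by over half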;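 note: luciferase reports HSF-1 transcriptional activity via heat shock element; 0% = median of DMSO wells and -100% = zero luminescence signal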
HIF activator: HIF pathway transcriptional activation; U2OS HRE-luciferase reporter, luminescence; normalized: DMSO 0%, desferrioxamine 100%; activation, % at 7.5 µM (by protocol); 300,000 tested, 0.32% active;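 active = mean activation of at least 10% of the iron chelator positive control signal, with at least half of replicates also reaching 10%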
HSF1 activator: increases HSF-1 driven luciferase reporter signal; activation, % at 9 µM; NIH3T3-HGL HSF-1 luciferase reporter, MG132, 8 h; 100% = twice DMSO control signal; 300,000 tested, 1.7% active;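 active = mean replicate activation of at least 50% with a set share of replicates each reaching 50%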;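 note: 0% = median of the neutral control wells and 100% = twice that signal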
ARNT Alpha ctr-1: counter-screen for ARNT/TACC3 inhibitors: AlphaScreen artifacts | AC50, µM (highest dose often 68 µM), for inactives: at the top dose activity change, negative = signal decrease | shares compounds with ARNT-TACC3 inh | His-ARNT PASB-GST AlphaScreen artifact counter-screen, luminescence | 1,200 tested, 50% active;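 active = every separate test run was called active for a drop in luminescence, with AC50 within twice the top valid dose, actives reach about 71 µM in these data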
ARNT Alpha ctr-2: produces AlphaScreen artifacts in ARNT-TACC3 counter-screen. shares compounds with ARNT-TACC3 inh. Dual-tagged His-ARNT PASB-GST AlphaScreen artifact counter-screen. AC50, µM. 45 tested, 70% active. AID 720564;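 active = luminescence drop, with half-maximal potency fitted within twice the sample's top valid dose, cut at about 70 µM in these data; inactive = the rest, including signal moving the wrong way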
The depositor's hits bear a star; i = inactive; . = no result given; + = active, no number; [ ] = remark or other dose. This is a sample that favours compounds with a hit; in the whole collection about 3.1% have one here.

SMILES	ARNT-TACC3 inh	HSP90 inh	HSF1 inhib	HIF activator	HSF1 activator	ARNT Alpha ctr-1	others
C[C@@H]1CN([C@H](C)CO)C(=O)Cc2cc(N(C)C)ccc2O[C@H]1CN(C)Cc1ccc(Oc2ccccc2)cc1	52.4*	.	.	.	.	15.4µM*
C[C@@H]1CN([C@H](C)CO)C(=O)c2cccc(NS(=O)(=O)c3ccc(F)cc3)c2O[C@H]1CN(C)S(=O)(=O)c1ccccc1	-0.1	.	.	.	.	.
Cc1nn(-c2ccccc2)c(Cl)c1/C=N/NC(N)=O	-6.6	-3.7	-10.5	0.1	2.6	.
COc1ccc(S(=O)(=O)N2CCOC2CNC(=O)C(=O)NCCCn2ccnc2)cc1OC (stereo not drawn)	59.3*	1.0	1.9	-0.1	-1.2	-23.4%
c1c[nH]c(CN2CCN(Cc3ncc[nH]3)CC2)n1	52.7*	.	.	.	.	-3.4%
C[C@@H]1CN([C@H](C)CO)C(=O)c2cccc(NC(=O)NC3CCCCC3)c2O[C@@H]1CN(C)S(=O)(=O)c1cccs1	-2.8	.	.	.	.	.
C[C@H]1CCCCO[C@@H](CN(C)C(=O)C2CCCCC2)[C@@H](C)CN([C@@H](C)CO)C(=O)c2cc(NC(=O)Cc3ccccc3)ccc2O1	-0.9	.	.	.	.	.
CCNC(=O)C(=O)N/N=C/c1cc([N+](=O)[O-])ccc1O	61.3*	4.1	-10.3	-0.2	-4.6	25µM*
Oc1ccc(CN2CCc3ccccc3C2)c2cccnc12	67.0*	5.6	-22.6	158.8*	-11.8	3.72µM*
O=C(Nc1ccccc1C(=O)Nc1ccccc1C(=O)O)c1ccccc1	73.9*	2.5	5.4	2.8	12.3	26.2µM*
Nn1c(SC/C=C/c2ccccc2)nnc1-c1ccccn1	53.6*	0.8	8.7	0.8	15.0	59.9µM*
C[C@@H]1CN([C@H](C)CO)S(=O)(=O)c2ccc(C3=CCCC3)cc2O[C@H]1CN(C)Cc1ccncc1	8.1	.	.	.	.	.
COc1ccc(NC(=O)CSc2ccc3nnc(-c4ccccn4)n3n2)cc1	66.4*	0.5	-1.3	0.1	-13.0	-16.9%
Cc1ccc(S(=O)(=O)NCc2cn3c(C)csc3n2)cc1	-5.1	4.1	.	-0.2	.	.
COc1ccc(OC)c(NC(=O)COC(=O)Cn2nnc(-c3ccccc3)n2)c1	+	.	.	.	.	0.7%
CC1CCCN(C(=O)N2c3ccccc3Sc3ccccc32)C1 (stereo not drawn)	-0.3	-1.9	9.6	0.1	34.0	.
c1ccc2c3c([nH]c2c1)C(C1CCCCC1)N(Cc1ncc[nH]1)CC3 (stereo not drawn)	.	-2.7	-4.9	-0.8	19.9	.
CCC(=O)Nc1cccc2cccnc12	-1.4	-3.1	3.1	0.2	11.9	.
O=C(Nc1ccc(N2CCN(C(=O)c3ccccc3F)CC2)cc1)c1ncn[nH]1	59.2*	5.6	-7.4	-0.2	17.4	-18.2%
Cc1ccccc1-n1c(SCC(=O)Nc2ccc3c(c2)OCO3)nnc1-c1ccccn1	60.7*	-0.9	-4.0	-0.5	-1.2	-30.7%
Brc1csc(/C=N/Nc2nc3ccccc3s2)c1	.	-1.2	20.8	4.0	39.9	.
Nc1ccc(C(=O)Nc2ccc3c(O)cc(S(=O)(=O)O)cc3c2)cc1	69.3*	.	.	.	.	-34.1%
CC(=O)NC(c1ccco1)c1cc(Cl)c2ccccc2c1O (stereo not drawn)	6.0	.	.	.	.	.
COc1ccc(S(=O)(=O)N2CCCOC2CNC(=O)C(=O)NCCCn2ccnc2)cc1OC (stereo not drawn)	40.3*	-2.7	4.7	0.2	0.9	-11.2%
Cc1ccc([N+](=O)[O-])cc1N=Nc1c(C)[nH]n(C(N)=S)c1=O	3.6	3.6	6.2	1.8	7.9	.
SMILES	ARNT-TACC3 inh	HSP90 inh	HSF1 inhib	HIF activator	HSF1 activator	ARNT Alpha ctr-1	others
FC(F)(F)c1cc(-c2nn[nH]n2)cc(C(F)(F)F)c1	.	.	.	.	.	.	ARNT Alpha ctr-2=i
Cc1ccc(C)c(S(=O)(=O)N2CCCOC2CNC(=O)C(=O)NCCCn2ccnc2)c1 (stereo not drawn)	55.9*	-6.6	0.9	0.0	7.8	-6.6%
C[C@H](CO)N1C[C@H](C)[C@@H](CN(C)S(=O)(=O)c2cn(C)cn2)Oc2c(NC(=O)C3CCOCC3)cccc2C1=O	-7.8	.	.	.	.	.
CCCNC(=O)c1cc2c(c(-c3cccc(-c4cccc(F)c4)c3)n1)[C@H](CCO)N([S@@](=O)C(C)(C)C)C2	1.3	.	.	.	.	.
COc1ccc(-c2[nH]ncc2/C=N\NC(=O)c2ccc(C(C)(C)C)cc2)cc1OC	-2.1	1.5	3.7	0.3	34.3	.
Oc1ccc(CN2CCC(Cc3ccccc3)CC2)c2cccnc12	.	3.8	-29.9	17.9*	-35.5	4.96µM*
Cc1ccc(S(=O)(=O)N(C)C[C@H]2Oc3ncc(-c4ccncc4)cc3C(=O)N([C@H](C)CO)C[C@H]2C)cc1	-11.6	.	.	.	.	.
C[C@@H]1CN([C@@H](C)CO)C(=O)c2cc(NC(=O)CCN3CCOCC3)ccc2O[C@@H]1CN(C)Cc1ccncc1	50.8*	.	.	.	.	-6.8%[38 µM]
C[C@@H]1CN([C@@H](C)CO)C(=O)c2cc(NC(=O)C3CC3)ccc2O[C@H]1CN(C)C(=O)Nc1ccc(F)cc1	55.1*	.	.	.	.	-4.5%[42 µM]
O=C(NCCCn1ccnc1)C(=O)NCC(c1ccco1)N1CCN(c2ccccc2)CC1 (stereo not drawn)	44.7*	-2.3	-0.4	0.2	-7.1	-13.2%
COc1ccc(OC)c(NC(=O)CSc2ccccc2)c1	2.8	-0.1	8.8	1.1	29.7	.
C[C@@H]1CN([C@@H](C)CO)C(=O)Cc2cc(NC(=O)Nc3cccc4ccccc34)ccc2O[C@H]1CN(C)Cc1ccc(Oc2ccccc2)cc1	72.0*	.	.	.	.	14.1µM*
C/C=C/c1ccc([C@H]2[C@@H](CNC(=O)c3ccncc3)N(C(C)=O)[C@H]2CO)cc1	-3.2	.	.	.	.	.
CO[C@@H]1CN(C)C(=O)c2cc(NC(=O)c3ccccc3F)ccc2OC[C@H](C)N(C(=O)c2ccccc2F)C[C@@H]1C	-9.1	.	.	.	.	.
C[C@H]1CN([C@@H](C)CO)C(=O)c2cccc(NS(=O)(=O)c3ccc(F)cc3)c2O[C@H]1CN(C)CC1CC1	-11.2	.	.	.	.	.
CCC(=O)NC1=C(NC(C)c2ccccc2)C(=O)c2ccccc2C1=O (stereo not drawn)	5.3	2.0	-3.0	0.5	1.2	.
CCCNC(=O)C[C@@H]1CC[C@@H]2[C@@H](COc3ccc(NC(=O)c4ccc(Cl)cc4)cc3C(=O)N2C)O1	-10.7	.	.	.	.	.
CC(C)C(=O)NC(c1ccco1)c1cc(Cl)c2cccnc2c1O (stereo not drawn)	.	.	.	.	.	.	ARNT Alpha ctr-2=43.1*
CC(=O)N[C@H]1CC[C@@H](CCNC(=O)C2CC2)O[C@@H]1CO	-8.5	.	.	.	.	.
CC(C)COCc1ccc(O)c2ncccc12	67.1*	-2.5	-39.1	0.5	-43.1	17.6µM*
CO[C@H]1CN(C)C(=O)c2ccc(NS(=O)(=O)c3ccc(Cl)cc3)cc2OC[C@@H](C)N(C)C[C@@H]1C	-6.4	.	.	.	.	.

Bioassay records as filed in PubChem BioAssay.
